In all, about 190,000 compounds went through this assay and about 1,900 (1%) were called active.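 How the source made its calls: active means percentage of spot-positive cells more than 3 SD above its plate mean, without a fluorescence outlier flag or 80% toxicity; inconclusive means no clear call, values can overlap the other calls; inactive means the rest.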 The list comes from a sample in which actives are over-represented; it also holds similar structures and randomly drawn compounds.
assay: autophagy modulators in MEF cells, primary screen, imaging, high-content, MEF GFP-LC3 (AID 463193); conditions: MEF GFP-LC3 puncta imaging, at 10 µM; % cells with GFP-LC3 spots: stronger effect = higher value; toxicity: measured here: cell loss, nuclei count;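 on % cells with GFP-LC3 spots: spot-positive cell cutoff set from DMSO-treated cells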;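 on toxicity: cell loss after 18 h compound exposure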

Row | Structure (SMILES) | % cells with GFP-LC3 spots | toxicity
1 | Cc1ccc(C(=O)/C=C/Nc2ccc(S(=O)(=O)Nc3onc(C)c3C)cc2)cc1 | 2.91% (inactive) | 14.6%
2 | O=C1/C(=C\c2cccnc2)CN(Cc2ccccc2)C/C1=C\c1cccnc1 | 52.1% (active) | -17.6%
3 | COc1ccc(OC)c(NC(=O)CN2CCN(C(=O)c3ccco3)CC2)c1 | 0.967% (inactive) | 2.86%
4 | O=C(CCn1c(=O)[nH]c2ccccc2c1=O)NCCCN1CCN(c2cccc(Cl)c2)CC1 | 7.4% (inactive) | 9.47%
5 | COc1cccc(NC(=O)C(C)Oc2ccccc2)c1 (centres undefined) | 5.6% (inactive) | 4.79%
6 | Cc1ncoc1C(=O)NCCC(c1ccccc1)c1ccccc1 | 18% (inactive) | 11.5%
7 | COc1cccc2sc(Nc3nc(C)c(C(C)=O)s3)nc12 | 21.8% (active) | 46.9%
8 | CCCCN(CC(=O)NC(C)(C)C)C(=O)C(=O)Nc1ccc2c(c1)OCCO2 | 0.957% (inactive) | 5.19%
9 | O=C(O)CCN(Cc1ccccc1)S(=O)(=O)c1c(Cl)cccc1Cl | 1% (inactive) | 7.07%
10 | COc1cc(/C=N\Nc2ccc([N+](=O)[O-])cn2)ccc1OCC(=O)O | 1.45% (inactive) | -6.18%
11 | CCOc1cc(NC(=O)c2ccccn2)c(OCC)cc1NC(=O)c1ccc(OC)cc1 | 2.17% (inactive) | 23.7%
12 | COC(=O)COc1ccc(C2NC(=O)NC(C)=C2C(=O)NCc2ccccc2)cc1OC (centres undefined) | 0.797% (inactive) | 20.4%
13 | CC1=NN(C(=O)CCc2ccccc2O)C(O)(C(F)(F)F)C1 (centres undefined) | 3.31% (inactive) | -3.6%
14 | CCN1C(=O)/C(=C\N2CCOCC2)SC1=S | 5.71% (inactive) | -3.29%
15 | CCCc1[nH]nc2c1C(C1CC=CCC1)C(C#N)=C(N)O2 (centres undefined) | 8.01% (inactive) | 13%
16 | CC(C)(C)NC(=O)CN(C(=O)c1csnn1)c1ccccc1-c1ccccc1 | 8.79% (active) | 5.01%
17 | Nc1nc(NC(=O)/C=C/c2ccccc2)nn1-c1ccccc1 | 7.01% (inactive) | 2.03%
18 | COc1ccccc1C(c1nnnn1CC1CCCO1)N1CCN(c2ccccc2)CC1 (centres undefined) | 0.609% (inactive) | -7.4%
19 | COc1ccc(NC(=O)C(=O)NCC(=O)Nc2cccc(C(F)(F)F)c2)cc1 | 8.9% (active) | 11.1%
20 | CCC1CCc2c(sc(NC(C)=O)c2C#N)C1 (centres undefined) | 6.62% (inactive) | -8.42%
21 | CCOc1cc(NC(=O)c2cnccn2)c(OCC)cc1NC(=O)c1ccc(C)cc1 | 16.1% (active) | -0.236%

Row | Structure (SMILES) | % cells with GFP-LC3 spots | toxicity
22 | Cc1ccc(Nc2cc(C)nc3c(C)ccc([N+](=O)[O-])c23)cc1 | 9.29% (inactive) | 15.4%
23 | CCN(CC)CCCNC(=O)c1ccc2c(=O)n(Cc3ccc4c(c3)OCO4)c(=S)[nH]c2c1 | 0.744% (inactive) | 5.92%
24 | COC(=O)c1ccc(C(=O)OC)c(NC(=S)N2CCN(c3cc(Cl)ccc3C)CC2)c1 | 12.5% (inactive) | 21.9%
25 | CC(=O)NC1=NN(C(C)=O)C(C)(c2ccc(Cl)s2)S1 (centres undefined) | 21.9% (active) | 54.1%
26 | Cc1nn(CC(=O)Nc2ccc(N(C)C)cc2)c(C)c1[N+](=O)[O-] | 8.73% (inactive) | -12.8%
27 | COc1ccc(OC)c(S(=O)(=O)NCCC(C)C)c1 | 7.62% (inactive) | 7.42%
28 | O=C(Nc1cccc(F)c1)N1C2CCC1CC(O)(c1cccnc1)C2 (centres undefined) | 1.55% (inactive) | 2.7%
29 | COc1cccc(NC(=S)N(CCc2c(C)[nH]c3ccccc23)Cc2ccco2)c1 | 9.78% (inactive) | 16.6%
30 | Cc1cc(C)c2c(n1)nn1c(-n3ccnc3)cc(C)nc21 | 2.18% (inactive) | 8.53%
31 | Cc1cccc(Cn2cnc3c(N)c(C)c(C)cc32)c1 | 1.71% (inactive) | 1.99%
32 | COc1ccc(CCNC(=O)CCn2c(=O)oc3ccccc32)cc1OC | 4.11% (inactive) | -1.63%
33 | CCC1=C(C(=O)OC)C(c2cc(OC)ccc2OC)C(C#N)=C(N)O1 (centres undefined) | 2.22% (inactive) | -10.7%
34 | COc1ccc(C2CC(c3ccc(Cl)cc3Cl)Nc3nc(N)nn32)cc1OC (centres undefined) | 14.3% (active) | 1.79%
35 | C/C(=N/Nc1ccc(Cl)cc1)c1cnnc(-c2ccccc2)n1 | 45.6% (active) | -1.98%
36 | O=C1CCCN1CCCNC(=S)Nc1ccc(F)c(Cl)c1 | 9.25% (inactive) | 10.7%
37 | COCCNC(=O)Cn1cc2c(n1)CCCCC2 | 4.61% (inactive) | -6.66%
38 | COc1ccc(CCc2nnc(CCC(=O)NCc3cnn(-c4ccccc4C)c3)o2)cc1 | 10.6% (inactive) | -18.2%
39 | CCC(CC)NC(=O)CSc1nnc(-c2c[nH]c3ccccc23)o1 | 15.7% (inactive) | 28.2%
40 | Cc1cccn2c(=O)c(/C=C3\SC(=S)N(CC(C)C)C3=O)c(NCCCOC(C)C)nc12 | 83.5% (active) | 1.08%
41 | c1cc(-n2cnnn2)ccc1NC1=NCCC1 | 12.1% (active) | -6.55%
42 | COc1ccc(NC(=O)Cn2c(=O)n(Cc3ccco3)c(=O)c3ccccc32)cc1 | 3.23% (inactive) | -0.177%

Row | Structure (SMILES) | % cells with GFP-LC3 spots | toxicity
43 | CCCc1[nH]nc2c1C(c1ccc(Br)s1)C(C#N)=C(N)O2 (centres undefined) | 13.3% (active) | 8.15%
44 | CSc1ccc(CCNC(=O)C2CCN(c3nnc(-n4cccc4)s3)CC2)cc1 | 4.67% (inactive) | 3.56%
45 | CCN1C(=O)/C(=C2/Sc3ccc(OC)cc3N2C)SC1=Nc1ccc(C)cc1 | 24.8% (active) | -15%
46 | O=[N+]([O-])c1ccc(Sc2n[nH]c(-c3ccco3)n2)nc1 | 0% (inactive) | 4.9%
47 | Cc1cccc(N=C2NC(=O)/C(=C/c3cn(C)c4ccccc34)S2)c1 | 2.55% (inactive) | 4.32%
48 | Cc1c(Br)c([N+](=O)[O-])nn1CC(=O)N1CCN(Cc2ccccc2)CC1 | 3.58% (inactive) | 7.29%
49 | Cc1ccccc1OCC(=O)Nc1nc(C)c(C(=O)N(C)C)s1 | 28.3% (inactive) | -9.79%
50 | CCSc1nc(C)nc2c1oc1ccccc12 | 7.02% (inactive) | 8.62%
51 | COc1cccc(OC)c1C(=O)Nc1ccc(N2CCCCC2)cc1 | 4.97% (inactive) | 0.418%
52 | CC[C@H]1OC(=O)[C@H](C)[C@@H](O[C@H]2C[C@@](C)(OC)[C@@H](O)[C@H](C)O2)[C@H](C)[C@@H](O[C@@H]2O[C@H](C)C[C@H](N(C)C)[C@H]2O)[C@](C)(O)C[C@@H](C)[C@@H]2N[C@@H](COCCOC)O[C@H]([C@H]2C)[C@]1(C)O | 10.6% (inactive) | 20.5%
53 | O=C(CCN1C(=O)C2C3C=CC(C3)C2C1=O)Oc1ccc2ccccc2c1 (centres undefined) | 11.3% (inactive) | 19.4%
54 | Cc1ccc(C2CC(c3cccc(C)c3)n3nc(N)nc3N2)cc1 (centres undefined) | 4.2% (inactive) | 10.4%
55 | CC(C)(C)NC(=O)CN(C(=O)c1ccc(Cl)nc1)c1cccc2ccccc12 | 0.133% (inactive) | -8.05%
56 | Cc1ccccc1Cn1nc(C)c(NC(=O)C(F)(F)F)c1C | 25.2% (inactive) | -15.5%
57 | CC1CC2=C(CC1/C=N/NC(N)=S)C(C)(C)CCC2 (centres undefined) | 39.4% (active) | 20%
58 | CCC(=O)/C=C1\Sc2ccccc2N1CC | 7.46% (inactive) | -11.3%
59 | Cc1ccc(/C([O-])=C(/C(=S)NCc2ccco2)[n+]2ccccc2)cc1[N+](=O)[O-] | 1.01% (inactive) | 4.63%
60 | O=C(CSc1cccc2cccnc12)N/N=C/c1cccnc1 | 16.6% (inactive) | 24.2%
61 | CCOC(=O)N1CCN(C(=O)CSc2nc(C)nc3c2c(=O)n(C)c(=O)n3C)CC1 | 12.3% (inactive) | 3.6%
62 | CCOc1ccc2c(c1)cc(CN(C(=O)CC)C1CCCCC1)c1nnnn12 | 5.66% (inactive) | 13.7%
63 | COc1cccc(C(=O)N2CCCC(CCC(=O)NCc3ccc(F)c(F)c3)C2)c1 (centres undefined) | 3.38% (inactive) | 5.82%

Row | Structure (SMILES) | % cells with GFP-LC3 spots | toxicity
64 | CS(=O)(=O)N(CC(=O)N/N=C/c1ccccn1)c1ccc(Oc2ccccc2)cc1 | 19.6% (inactive) | 9.84%
65 | O=C(Nc1cccc(F)c1)c1ccc(S(=O)(=O)N2CCCC2)cc1 | 2.96% (inactive) | -0.834%
66 | CC(NC(=O)Nc1ccccc1)C(c1cccs1)N1CCN(c2ccccc2)CC1 (centres undefined) | 10.1% (inactive) | -0.847%
67 | O=C(Cc1ccccc1)NNS(=O)(=O)c1ccc([N+](=O)[O-])cc1 | 5.31% (inactive) | -4.08%
68 | CCOC(=O)C1CCCN(C(=O)c2cncc(Br)c2)C1 (centres undefined) | 9.51% (inactive) | 4.79%
69 | CC(C)NC(=O)NC(=O)CSc1nnc(-c2ccccc2F)n1N | 4.07% (inactive) | -3.54%
70 | Cc1cc2c(C)nc(N/N=C/c3ccccc3)nc2o1 | 16.3% (inactive) | 2.3%
71 | S=C(NCc1cccnc1)Nc1ccc(Cl)cc1Cl | 1.61% (inactive) | 10%
72 | O=C(O)CS/C(=C\c1ccc(F)cc1)c1nc2ccccc2s1 | 5.4% (inactive) | -6.27%
73 | COc1ccc(C2CC(c3ccc(C)cc3)Nc3nc(N)nn32)cc1 (centres undefined) | 17.9% (inactive) | -20.4%
74 | COC(=O)c1ccc(C(=O)Nc2cc(Cl)ccc2Cl)cc1NC(=O)c1ccccc1C | 29.3% (active) | -19.2%
75 | CC(=O)c1ccc(Oc2cc(C)nc(-n3nc(C)cc3C)n2)cc1 | 22.7% (active) | 52.9%
76 | CC1=CC(C)(C)Nc2ccc(OC(=O)CN3C(=O)C4CCCCC4C3=O)cc21 (centres undefined) | 8.28% (inactive) | 24.4%
77 | CN(C)S(=O)(=O)N1CCN(c2ccc([N+](=O)[O-])cc2)CC1 | 20% (active) | 4.08%
78 | CCN(CC)C(=O)CSc1nnc(C2CCCCC2)o1 | 4.79% (inactive) | -0.426%
79 | CN(C)S(=O)(=O)c1ccc2oc(SCC(=O)Nc3ccccc3F)nc2c1 | 0.884% (inactive) | -4.66%
80 | Cc1ccc(Cl)cc1N1CCN(C(=O)c2cccc3c(=O)c(C)c(-c4ccccc4)oc23)CC1 | 3.68% (inactive) | 9.69%
81 | CC(Oc1cccc(NC(=O)c2cccs2)c1)C(=O)c1ccccc1 (centres undefined) | 9.23% (inactive) | 21.1%
82 | COc1ccc(C(=O)OCC(=O)NCC2CCCO2)cc1[N+](=O)[O-] (centres undefined) | 3.86% (inactive) | 1.61%

Source: PubChem BioAssay AID463193 (University of Pittsburgh Molecular Library Screening Center, 2010)
